# TDP1 block – qHTS Assay for Inhibitors of Tyrosyl-DNA Phosphodiesterase (TDP1). Tyrosyl-DNA phosphodiesterase 1 (Homo sapiens), Q9NUW8. recombinant TDP1, AlphaScreen DNA substrate cleavage. Potency, µM (doses to about 130 µM), inactives show at the highest dose activity change, negative = inhibition, most hits filed as inhibitors. hit rate 0.28% among 350,000; also: nearly all actives have a fitted effect of over 40% in size
# Target sequence (Q9NUW8 whole entry, looked up): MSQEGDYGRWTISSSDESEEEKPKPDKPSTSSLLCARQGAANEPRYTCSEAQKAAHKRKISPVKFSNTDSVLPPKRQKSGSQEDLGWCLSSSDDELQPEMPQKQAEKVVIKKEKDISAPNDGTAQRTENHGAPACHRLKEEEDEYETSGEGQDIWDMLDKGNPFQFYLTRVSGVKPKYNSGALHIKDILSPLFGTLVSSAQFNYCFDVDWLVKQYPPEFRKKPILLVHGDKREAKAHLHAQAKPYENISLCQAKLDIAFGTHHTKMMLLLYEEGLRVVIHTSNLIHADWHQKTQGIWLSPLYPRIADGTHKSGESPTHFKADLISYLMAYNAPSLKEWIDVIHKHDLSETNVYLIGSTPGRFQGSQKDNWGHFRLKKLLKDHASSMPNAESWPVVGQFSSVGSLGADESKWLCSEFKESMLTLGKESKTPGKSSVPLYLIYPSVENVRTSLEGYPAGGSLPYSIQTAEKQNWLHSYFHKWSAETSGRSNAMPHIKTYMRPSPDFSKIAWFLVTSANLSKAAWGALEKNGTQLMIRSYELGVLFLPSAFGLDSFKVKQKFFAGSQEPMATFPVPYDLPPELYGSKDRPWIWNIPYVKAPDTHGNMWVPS
#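 Steps: enzyme plus compound, 15 min RT; add biotin/phosphotyrosine-FITC oligonucleotide (15 nM final), react 5 min; add donor/acceptor beads (10 ug/ml final), 10 min; read AlphaScreen. Tdp1 at 1 nM final.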
# RORgamma inh – qHTS for inhibitors of ROR gamma transcriptional activity. Nuclear receptor ROR-gamma (Mus musculus), P51450. AID 2551, 2010. Potency, µM (highest dose often 53.6 µM), for the others: top-dose activity change, negative = inhibition, hits mostly inhibitors. hit rate 5.4% among 310,000. Drosophila S2 Gal4-RORgamma UAS-luciferase reporter, 20 h; also: nearly all actives have a fitted effect of over 60% in size
#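 Luminescence from a UAS-regulated Photinus luciferase reporter in stably transfected Drosophila Schneider cells is measured; decreased signal marks ROR gamma inhibition. Fusion expression is induced by 700 uM copper sulfate for 20 hr.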
# TDP1 cell noCPT – qHTS for Inhibitors of human tyrosyl-DNA phosphodiesterase 1 (TDP1): qHTS in cells in absence of CPT | DT40 Tdp1-/- hTDP1 cells, no CPT, ATP luminescence, 48 h | Potency, µM (doses to about 46.2 µM), for the others: at the top dose activity change, negative = growth inhibition, most hits filed as inhibitors | hit rate 15% among 420,000 | AID 686978, 2013; also: nearly all actives have a fitted effect of over 55% in size
#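 Camptothecin absent (DMSO only). Human TDP1-complemented DT40 knockout cells, 400 cells/well, 37 °C for minimum 48 hr; ATP measured via CellTiter-Glo, 30 min dark incubation, luminescence.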
# DT40 TDP1 CPT – qHTS for Inhibitors of human tyrosyl-DNA phosphodiesterase 1 (TDP1): qHTS in cells in presence of CPT. chicken DT40 Tdp1-/-;hTDP1 cells + 20 nM CPT, ATP luminescence, 48 h. Potency, µM (highest dose often 46.2 µM), for the others: top-dose activity change, negative = growth inhibition, actives largely listed as inhibitors. hit rate 12% among 420,000. AID 686979, 2013; also: nearly all actives have a fitted effect of over 55% in size
#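 Cell growth measured by CellTiter-Glo luminescence after a minimum 48 h, 37 C compound exposure with 20 nM CPT in Tdp1-knockout DT40 cells stably expressing hTDP1, seeded 400/well; qHTS titration format.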
# VP16 counter – VP16 counterscreen qHTS for inhibitors of ROR gamma transcriptional activity | Potency, µM (top dose mostly 53.6 µM), without a hit: top-dose activity, negative = inhibition, actives largely listed as inhibitors | hit rate 3.5% among 310,000 | Drosophila S2 Gal4-VP16 UAS-luciferase, luminescence, 20 h;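 also: Gal4-VP16 expression switched on by copper sulfate through the metallothionein promoter; nearly all actives have a fitted effect of over 50% in size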
# * = called active by the depositor; u = inconclusive; x = no result given; [ ] = another dose, or the depositor's remark. In the library only some 19% were active in any assay of this set; here they are far more common. Calls follow the shape of the dose curve; as a rule, active = well fitted curve in the direction sought with a large enough effect; inconclusive = small, poorly fitted or top-dose-only effect, or another doubt; inactive = no such curve, though single readings can be large; an effect the other way counts as inactive or inconclusive. % is scaled to controls: 0 for no effect and ±100 for the full control effect; potency is read from the fitted curve at half-maximal effect.
SMILES,TDP1 block,RORgamma inh,TDP1 cell noCPT,DT40 TDP1 CPT,VP16 counter
Cc1cc(/C=N/n2c(COc3ccccc3)nc3ccccc3c2=O)c(O)c([N+](=O)[O-])c1,14%,u,21µM*,16µM*,u
CCN1CCN(c2ccc(S(=O)(=O)N3CCCCC3)cc2NC(=O)c2ccc(C)c(C)c2)CC1,x,x,23µM*,u,x
c1ccc(Sc2nc(N3CCCCC3)nc(N3CCCCC3)n2)nc1,-6%,-37%,18µM*,u,-29%
COc1ccc2[nH]cc(CCNc3ncnc4ccc(-c5cccnc5)cc34)c2c1,x,u,23µM*,15µM*,0%
CCOC(=O)c1c(C)c(C(=O)NCC2CCCO2)c(C)n1CC (configuration not stated),8%,36%[0.365 µM],-3%,1%,x
CC1(C)CC(NC(=O)c2coc(=O)c(Br)c2)CC(C)(C)N1,-4%,u,0.52µM*,0.33µM*,0%
CCn1nc(C)cc1C(=O)N1CCc2c([nH]c3ccccc23)C1c1cc(F)ccc1F (configuration not stated),x,25%,u,u,-23%
COc1ccc(C(CNC(=O)COc2ccc(Cl)cc2C)N2CCCCC2)cc1 (configuration not stated),3%,-18%,-23%,u,u
C/C(=N\NC(=O)CCC(=O)N/N=C(\C)c1ccc(C)o1)c1ccc(C)o1,x,x,-16%,-3%,x
CC(C)(C)c1ccc(CC(=O)N2CCC2(C)C(=O)NS(=O)(=O)c2ccccc2C(F)(F)F)cc1 (configuration not stated),x,x,-10%,-10%,x
Cc1ccc(NC(=O)N2CCN(c3nnc(C)c4c(C)n(-c5ccccc5)nc34)CC2)cc1Cl,2%,x,-6%,-25%,x
Cc1cc(OCc2cccc(Cl)c2)c(C)cc1CN1CCOCC1,-8%,26%,u,18µM*,0%
Cc1ccc(S(=O)(=O)N2CCN(C(=O)c3ccco3)CC2)c(C)c1,x,-2%,1%,-25%,-8%
COc1ccc(S(=O)(=O)n2cnc3cc(C)c(C)cc32)cc1C,-1%,33%[0.365 µM],u,12µM*,x
Cc1cnccc1CN(C)Cc1cn(C)nc1-c1cccc(Cl)c1,5%,1%,u,u,-5%
CC(NC(=S)NC1CCC(C(C)(C)C)CC1)c1ccccc1 (configuration not stated),6%,1.6µM*,u,u,2.8µM*
O=C(CCN1C(=O)c2ccccc2C1=O)NC(=S)Nc1cccc(Cl)c1,4%,11µM*,-19%,-22%,u
CCNC(=S)NNC(=O)c1ccc(S(=O)(=O)NCc2ccco2)cc1,1%,x,-26%,u,x
COc1ccccc1N(CC(=O)NCCSCc1ccco1)S(=O)(=O)c1ccccc1,x,21%,16µM*,18µM*,-12%
CCOc1ccc(NC(=O)CSc2ncc3c(n2)-c2ccc(Cl)cc2N(Cc2ccccc2)S3(=O)=O)cc1,-3%,x,-4%,-13%,x
COc1ccc(CCC(=O)Nc2ccc(S(=O)(=O)N3CCOCC3)cc2)cc1,4%,34%,-21%,u,-6%
COc1cc(C=NNC(=O)Cn2nc(C)cc2C)ccc1OC(=O)C1CC1,2%,x,24%,12%,x
C/C(=N\Nc1cc(N2CCOCC2)nc(C)n1)c1ccc(F)cc1,x,-12%,u,u,3%
C=CCOC(=O)C1=C(C)NC(C)=C(C(=O)OCC=C)C1c1ccco1,4%,9%,u,u,-2%
CCNC(=S)N=Nc1c(O)[nH]c2ccc(C(C)C)cc12,4%,2.8µM*,5.2µM*,5.2µM*,7.1µM*
SMILES,TDP1 block,RORgamma inh,TDP1 cell noCPT,DT40 TDP1 CPT,VP16 counter
COc1cc(C(=O)NCc2ccco2)c(Br)c(OC)c1OC,2%,13%,1%,3%,3%
CCN1CCN(CC2COc3ccccc3O2)CC1 (configuration not stated),x,0%,13%,2%,11%
O=C(Nc1ccc(Cl)c(Cl)c1)Nc1ccc(Br)cc1F,-7%,u,12µM*,5.8µM*,13µM*
Cc1cc(/C=C/c2ccnc3ccccc23)ccc1N,x,x,20µM*,8.9µM*,x
CCCn1c(N)c(C(=O)CN(C)CC(=O)Nc2ccccc2CC)c(=O)[nH]c1=O,0%,x,u,u,x
O=C(CSc1nccc(=O)[nH]1)NC1CCCCCC1,1%,x,0%,3%,x
C=C(C)Cn1c(N2CCCC2)nc2c1c(=O)n(C)c(=O)n2C,2%,6%,u,u,1%
N#Cc1c(-c2cccs2)cc(-c2cccs2)[nH]c1=O,x,-37%,-6%,-10%,-10%
CCCNS(=O)(=O)c1ccc2nc(NC(=O)c3ccc(F)cc3)sc2c1,0%,x,21µM*,8.2µM*,x
COc1ccc(CSc2ccc(-c3nc4ccccn4c3NCc3ccccc3)cc2OC)cc1,2%,x,8.2µM*,9.2µM*,x
CC(C)(C)OC(=O)N1CCC(CC2CC(c3ccccc3)=NO2)(C(=O)O)CC1 (configuration not stated),x,x,-11%,-3%,x
CCOc1ccc2oc(C(=O)N(C)CC(=O)Nc3ccc(OCC)c(OCC)c3)c(C)c2c1,-7%[0.505 µM],x,18µM*,u,x
Clc1ccc2c(ccc[n+]2CCc2ccccc2)c1,x,x,u,-30%,x
O=C(NCCc1ccccc1)c1nc(-c2ccc(Cl)cc2)n2c1CCCCC2,10%,x,10µM*,12µM*,x
